Where “and” joins values, the source holds several entries; their conditions need not be identical. Equal entries are not always repeated. Results filed as inconclusive are left out. Calls of active or inactive are those of the source. Unless noted, the call rests on the fitted dose curve; in most records, active means well fitted curve in the direction sought with a large enough effect in the repeat runs; inconclusive means weak or mixed curves; inactive means no such curve, though single readings can be large; an effect the other way counts as inactive or inconclusive.

The nature of test [1]: qHTS assay for small molecules that induce genotoxicity in human embryonic kidney cells expressing luciferase-tagged ATAD5 (AID 651632). Further: nearly all actives have a fitted effect of over 15% in size. The gist of the method: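 HEK293T cells carrying a luciferase reporter tagged to ATAD5 were exposed to compound or DMSO vehicle for 16 hr at 37C, 5% CO2. Amplite was added, and after 30 min at room temperature luciferase activity was read as a marker of ATAD5 induction.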

Test [2] is described as follows: qHTS assay for small molecules that induce genotoxicity in human embryonic kidney cells expressing luciferase-tagged ATAD5 - cell viability (AID 651634; calls by dose curve; further: nearly all actives have a fitted effect of over 25% in size; further: potency means the concentration at half of the fitted maximal effect). The gist of the method:
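HEK293T cells expressing luciferase-tagged ATAD5 were exposed to compound or DMSO for 15.5 hr at 37C, 5% CO2. Viability was then read as live-cell protease activity by CellTiter-Fluor fluorescence after 30 min at 37C.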

Test [3] in a line: qHTS assay for small molecule disruptors of the mitochondrial membrane potential (AID 720635). Further: potency means the concentration at half of the fitted maximal effect. The gist of the method:
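Mitochondrial membrane potential tracked with Mito-MPS dye, red aggregates (ex 540/em 590 nm) against green monomers (ex 490/em 535 nm). Compound treatment 1 hr at 37C, dye 30 min in HepG2.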

Test [4] can be described thus: qHTS assay to test for compound auto fluorescence at 590 nm (red) in HepG2 cells (AID 720674). The gist of the method:
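Red autofluorescence (Ex/Em 540/590 nm, Rose Bengal sodium equivalents) was measured in HepG2 cells, 2,000 per well in MEM plus 10% FBS, plated overnight at 37 C. Readings were taken 1 hr after adding 23 nL compound or DMSO, at 37 C and 5% CO2.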

Test [5] can be described thus: qHTS assay to test for compound auto fluorescence at 535 nm (green) in HepG2 cells (AID 720675).
Test [6] can be described thus: qHTS assay to test for compound auto fluorescence at 460 nm (blue) in HEK293 cells (AID 720678). The gist of the method: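 Measured: blue fluorescence (Ex 405/Em 460 nm) of compound-treated HEK293 cells, incubated overnight at 37C with 5% CO2 and scaled to triamterene equivalents.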
The nature of test [7]: qHTS assay to test for compound auto fluorescence at 590 nm (red) in HEK293 cells (AID 720679). An outline of the steps:
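Using HEK293 cells at 2,000 per well, the screen added 23 nL of each compound after cell attachment and incubated overnight (37C, 5% CO2). The plate reader then captured red-label fluorescence, Ex/Em 540/590nm.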

A short description of test [8]: qHTS assay to test for compound auto fluorescence at 535 nm (green) in HEK293 cells (AID 720680).
Test [9] in a line: qHTS assay to test for compound auto fluorescence at 460 nm (blue) in HEK293 cell free culture (AID 720681). An outline of the steps: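 Blue fluorescence (Ex 405/Em 460 nm, triamterene-equivalent) was read immediately after pin transfer of compound or DMSO into medium (DMEM, 10% FBS) without cells.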
Test [10] is described as follows: qHTS assay to test for compound auto fluorescence at 535 nm (green) in HEK293 cell free culture (AID 720682). An outline of the steps: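 DMEM + 10% FBS, cell-free; cpd or DMSO pinned in; Ex485/Em535 read; output as fluorescein-equivalent signal.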
The nature of test [11]: qHTS assay to test for compound auto fluorescence at 590 nm (red) in HEK293 cell free culture (AID 720683). The gist of the method: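 Red-channel autofluorescence of compounds in culture medium (DMEM, 10% FBS), no cells, measured at 540/590 nm. Rose Bengal sodium is the reference fluorophore for equivalence.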
Test [12] can be described thus: qHTS assay to test for compound auto fluorescence at 460 nm (blue) in HepG2 cell free culture (AID 720685). The gist of the method:
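Compound (23 nL) or DMSO pinned into cell-free MEM with 10% FBS; blue fluorescence read at 405/460 nm excitation/emission, expressed as auto-fluorescence equivalency to triamterene.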

Test [13] is described as follows: qHTS assay to test for compound auto fluorescence at 535 nm (green) in HepG2 cell free culture (AID 720686).
Test [14] can be described thus: qHTS assay to test for compound auto fluorescence at 460 nm (blue) in HepG2 cells (AID 720687). The gist of the method:
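Blue-channel autofluorescence (Ex/Em 405/460 nm, triamterene-equivalent) was measured after 1 hr compound exposure at 37 C, 5% CO2. Cells were HepG2, plated overnight at 37 C in MEM plus 10% FBS.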

Test [15] can be described thus: qHTS assay for small molecule disruptors of the mitochondrial membrane potential - cell viability (AID 720634; calls by dose curve; further: nearly all actives have a fitted effect of over 20% in size; further: potency means the concentration at half of the fitted maximal effect). An outline of the steps:
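HepG2 cells seeded overnight at 37 C, then exposed to compound or DMSO for 1 hr at 37 C, 5% CO2. m-MPI dye added, then CellTiter-Glo for 30 min at room temperature; viability read as ATP luminescence.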

Test [16] is described as follows: qHTS assay to test for compound auto fluorescence at 590 nm (red) in HepG2 cell free culture (AID 720684). The gist of the method:
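Steps: dispense MEM/10% FBS medium, no cells; pin compound or DMSO vehicle; read red channel, Ex/Em 540/590 nm. Output given as Rose Bengal sodium equivalents.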

Test [17] concerns the target Glucocorticoid receptor (Homo sapiens) (UniProt P04150). Nature of the test: qHTS assay to identify small molecule agonists of the glucocorticoid receptor (GR) signaling pathway (AID 720691; active means well fitted activation curve with a large enough effect in the signal ratio in the repeat runs, not every such curve was filed as active; the % refers to the signal ratio; further: potency means the concentration at half of the fitted maximal effect). An outline of the steps:
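GR-bla HeLa cells (beta-lactamase reporter under glucocorticoid response element) were plated 4 h at 37 C/5% CO2, given compounds in DMSO, and incubated 18 h at 37 C. LiveBLAzer B/G FRET substrate was added for 2 h at room temperature, then fluorescence intensity read.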

Test [18] is described as follows: qHTS assay for small molecule agonists of the p53 signaling pathway - cell viability (AID 651633; calls by dose curve; further: nearly all actives have a fitted effect of over 30% in size; further: potency means the concentration at half of the fitted maximal effect). The gist of the method:
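Viability counter-read: CellTiter-Glo luminescence (30 min, room temperature) in the same p53RE-bla plates. These plates had been exposed to compounds for 16 h at 37 C.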

Chain of Glucocorticoid receptor (Homo sapiens) (P04150 whole entry, looked up): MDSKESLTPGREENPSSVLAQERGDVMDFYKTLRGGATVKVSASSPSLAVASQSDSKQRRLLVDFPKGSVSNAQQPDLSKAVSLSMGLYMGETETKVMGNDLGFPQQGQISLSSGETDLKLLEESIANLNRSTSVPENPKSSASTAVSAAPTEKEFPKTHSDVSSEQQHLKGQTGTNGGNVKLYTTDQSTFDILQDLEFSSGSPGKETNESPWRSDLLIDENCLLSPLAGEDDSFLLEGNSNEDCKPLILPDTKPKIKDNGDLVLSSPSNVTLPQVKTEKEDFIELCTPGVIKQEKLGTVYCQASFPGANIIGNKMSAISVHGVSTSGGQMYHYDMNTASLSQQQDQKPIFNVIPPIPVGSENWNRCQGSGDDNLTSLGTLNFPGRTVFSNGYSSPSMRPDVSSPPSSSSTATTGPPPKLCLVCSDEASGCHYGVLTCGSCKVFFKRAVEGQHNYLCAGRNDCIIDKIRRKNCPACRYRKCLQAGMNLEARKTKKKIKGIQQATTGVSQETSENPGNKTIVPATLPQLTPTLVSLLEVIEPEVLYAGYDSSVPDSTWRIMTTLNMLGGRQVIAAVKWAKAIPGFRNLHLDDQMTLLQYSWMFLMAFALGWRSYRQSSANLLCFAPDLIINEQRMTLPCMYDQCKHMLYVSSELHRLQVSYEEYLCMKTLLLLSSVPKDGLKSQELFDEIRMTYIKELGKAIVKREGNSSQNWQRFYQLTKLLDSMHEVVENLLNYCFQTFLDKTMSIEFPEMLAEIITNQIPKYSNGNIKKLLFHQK

Regarding `Nc1ccc(Cc2ccc(N)c(Cl)c2)cc1Cl`, the Potency entry in [1], in [2], in test [6], in [9], in test [12] and in test [14] was “inactive” in each case. Moreover, the Potency in [3] was 59.1 µM (active). Moreover, the call in [4], in [5], in [7], in test [8], in [10] and in [11] was inactive. For the same molecule, the molecule was classed as inactive in test [13].

As for `C=CC(=O)OCCCCOC(=O)C=C`, in [2], the Potency is 54.5 µM (active). Further, the Potency entry in test [15], in [3], in [6], in test [9], in test [12] and in [14] was “inactive” each time. Besides, the Potency result in [17] was “inactive”. In addition, the molecule was classed as inactive in test [4], in [5], in test [7], in test [8], in [10] and in [11]. Besides, the outcome in test [16] and in test [13] was inactive.

Regarding `CCCCN(CCCC)C(=S)[S-].CCCCN(CCCC)C(=S)[S-].[Zn+2]`, the Potency was 9.44 µM (active) and 61.1 µM (active) in [18]; 27.3 µM (active) in test [3]. Besides, the Potency result in test [15], in test [6], in test [9], in test [12] and in test [14] was “inactive” throughout. Besides, the molecule was classed as inactive in test [4], in test [5], in test [7], in [8], in [10] and in [11]. For the same molecule, the result in [16] and in [13] was inactive.

In the case of `N#C/C=C/C#N`, the Potency result in test [18], in test [15], in test [6], in [9], in test [12] and in test [14] was “inactive” in each case. Also, the outcome in test [4], in [5], in [7], in test [8], in test [10] and in [11] was inactive. The molecule was called inactive in [16] and in [13].

Take `[Hg+2].[I-].[I-]`: the Potency is 61.1 µM (active) in test [18], 61.1 µM (active) in test [2], 48.6 µM (active) in [15] and 17.2 µM (active) in test [3]. In addition, the result in test [4], in test [5], in test [8], in [10], in test [11] and in test [16] was inactive. For the same molecule, the molecule was classed as inactive in test [13]. In addition, the Potency entry in test [6], in test [9], in test [12] and in test [14] was “inactive” throughout.

As for `O=[N+]([O-])O.O=[N+]([O-])O.[Cd]`, the Potency in test [2] was 1.22 µM (active); in [17], 0.389 µM (active). Further, the call in test [4], in test [5], in test [7], in test [8], in test [10] and in test [11] was inactive. Further, the result in test [16] and in test [13] was inactive. For the same molecule, the Potency result in test [6], in test [9], in [12] and in test [14] was “inactive” each time.

With `CC(C)OC(=O)C(O)(c1ccc(Cl)cc1)c1ccc(Cl)cc1`, the Potency entry in test [1], in test [2], in test [6], in test [9], in test [12] and in test [14] was “inactive” in each case. Further, in test [17], the Potency result was “inactive”. The Potency in test [3] was 24.3 µM (active). The call in test [4], in test [5], in [7], in test [8], in [10] and in test [11] was inactive. Also, the call in test [16] and in test [13] was inactive.

As for `CN(C)S(=O)(=O)N(SC(F)(Cl)Cl)c1ccccc1`, the Potency result in test [1], in [6], in [9] and in test [14] was “inactive” in each case. Moreover, the Potency in [15] is 61.1 µM (active); in test [3], 4.86 µM (active). Moreover, the molecule was called inactive in test [4], in test [5], in [7], in test [8], in [10] and in test [11]. Further, the molecule was called inactive in [13].

For the molecule `Oc1ccc(C(=C(Cl)Cl)c2ccc(O)cc2)cc1`, the Potency entry in test [1], in test [2], in test [6], in [9], in [12] and in [14] was “inactive” throughout. Besides, in [3], the Potency is 17.2 µM (active). The molecule was called inactive in test [4], in test [5], in test [8], in test [10], in test [11] and in test [16]. Further, the outcome in test [13] was inactive.

`CC(=O)Nc1ccc2c(c1)Cc1ccccc1-2`: the Potency result in [18], in [2], in test [15], in test [6], in [9] and in test [12] was “inactive” in each case. For the same molecule, the Potency result in [14] was “inactive”. Besides, in test [3], the Potency was 31.1 µM (active). Besides, the molecule was classed as inactive in [4], in test [5], in test [8], in test [10], in test [11] and in test [13].
